Experimental data reported in PubChem BioAssay (NCATS).
Inconclusive results are not listed. Some structures have more than one record in an assay (separate samples or runs), and their calls can disagree. Activity calls are given as the source filed them. Unless noted, calls come from the whole dose curve; as a rule, active = well fitted curve in the direction sought with a large enough effect; inconclusive = small, poorly fitted or top-dose-only effect, or another doubt; inactive = no such curve, though single readings can be large; an effect the other way counts as inactive or inconclusive.

Columns and labels:
[1] = biological target: Voltage-gated inwardly rectifying potassium channel KCNH2 (Homo sapiens) (UniProt Q12809); assay: qHTS Assay for Small Molecule Inhibitors of the Human hERG Channel Activity (AID 588834);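 note: lower thallium flux fluorescence means stronger hERG block; nearly all actives have a fitted effect of over 50% in size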; note: potency is the fitted concentration of half-maximal effect
Sequence of Voltage-gated inwardly rectifying potassium channel KCNH2 (Homo sapiens) (Q12809 whole entry, looked up): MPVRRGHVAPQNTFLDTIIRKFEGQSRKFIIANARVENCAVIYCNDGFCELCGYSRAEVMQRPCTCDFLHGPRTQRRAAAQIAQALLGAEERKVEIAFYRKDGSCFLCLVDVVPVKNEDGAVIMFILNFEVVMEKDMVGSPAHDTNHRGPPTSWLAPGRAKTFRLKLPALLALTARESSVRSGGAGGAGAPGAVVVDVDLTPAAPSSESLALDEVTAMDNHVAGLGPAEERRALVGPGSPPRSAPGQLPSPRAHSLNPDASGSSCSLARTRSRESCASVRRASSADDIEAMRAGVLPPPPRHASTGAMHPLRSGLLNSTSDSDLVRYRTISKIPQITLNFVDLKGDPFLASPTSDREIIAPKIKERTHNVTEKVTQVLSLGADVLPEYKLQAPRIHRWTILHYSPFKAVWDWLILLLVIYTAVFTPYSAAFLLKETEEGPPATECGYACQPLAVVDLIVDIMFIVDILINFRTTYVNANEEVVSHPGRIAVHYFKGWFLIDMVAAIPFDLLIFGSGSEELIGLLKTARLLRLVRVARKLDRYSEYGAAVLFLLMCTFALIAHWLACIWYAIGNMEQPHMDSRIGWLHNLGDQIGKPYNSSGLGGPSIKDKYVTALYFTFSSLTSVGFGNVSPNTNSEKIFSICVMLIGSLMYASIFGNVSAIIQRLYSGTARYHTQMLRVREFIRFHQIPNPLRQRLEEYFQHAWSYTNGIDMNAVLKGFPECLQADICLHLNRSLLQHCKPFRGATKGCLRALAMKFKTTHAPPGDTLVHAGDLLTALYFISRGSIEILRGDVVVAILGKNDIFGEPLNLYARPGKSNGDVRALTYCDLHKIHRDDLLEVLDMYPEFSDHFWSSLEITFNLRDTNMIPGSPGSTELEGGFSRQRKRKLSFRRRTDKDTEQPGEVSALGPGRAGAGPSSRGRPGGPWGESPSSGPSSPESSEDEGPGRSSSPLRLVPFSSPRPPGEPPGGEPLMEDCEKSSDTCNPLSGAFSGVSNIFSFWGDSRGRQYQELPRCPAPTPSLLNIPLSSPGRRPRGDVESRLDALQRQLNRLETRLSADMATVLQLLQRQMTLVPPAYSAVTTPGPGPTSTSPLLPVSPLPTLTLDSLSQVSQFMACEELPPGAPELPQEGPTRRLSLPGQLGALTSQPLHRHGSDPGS
Outline: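 U2OS cells BacMam-transduced with hERG, 2000 cells/well, compound ~10 min at 37 °C before stimulation buffer. FluxOR thallium flux fluorescence read kinetically on FDSS; decrease indicates block; AC50 from Hill fits.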

[2] = S16 Schwann cell viability assay (CellTiter-Glo assay) (AID 624031);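 note: native untransfected S16 rat Schwann cells; cellular ATP luminescence as a viability measure; series mostly up to about 58 µM; nearly all actives have a fitted effect of over 70% in size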
Outline: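 Parental S16 cells, 24 h compound, 37 °C. ATP-luminescence viability; DMSO = 0% activity, empty wells as reference; curves classified by fit quality and efficacy.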

[3] = S16 Schwann cell PMP22 intronic element firefly luciferase assay (AID 624032); note: series mostly up to about 58 µM; nearly all actives have a fitted effect of over 30% in size
Outline: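 Luciferase reporter of PMP22 intronic-element expression in stably transfected S16 rat Schwann cells, read by ONE-Glo luminescence after 24 h compound exposure at 37 C. Activity scaled between DMSO (0%) and positive-control PTC124; concentration-effect curves quality-classified.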

[4] = S16 Schwann cell PMP22 intronic element beta-lactamase assay (AID 624044; calls by dose curve; note: nearly all actives have a fitted effect of over 15% in size; note: potency is the fitted concentration of half-maximal effect)
Outline: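 Rat S16 Schwann cells with beta-Lac driven by a PMP22 intronic element, compound-treated 24 h at 37 °C. LiveBLAzer FRET B/G read: 460 nm normalized to potassium clavulanate vs DMSO; 535 nm FRET as viability; concentration-effect curves classified.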

[5] = biological target: Glutaminase kidney isoform, mitochondrial (Homo sapiens) (UniProt O94925); assay: qHTS for Inhibitors of Glutaminase (GLS): LOPAC Validation (AID 624146);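 note: glutamate product detected by oxidase and peroxidase coupled Amplex red fluorescence gain; series mostly up to about 46 µM; nearly all actives have a fitted effect of over 60% in size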
Sequence of Glutaminase kidney isoform, mitochondrial (Homo sapiens) (O94925 whole entry, looked up, canonical isoform): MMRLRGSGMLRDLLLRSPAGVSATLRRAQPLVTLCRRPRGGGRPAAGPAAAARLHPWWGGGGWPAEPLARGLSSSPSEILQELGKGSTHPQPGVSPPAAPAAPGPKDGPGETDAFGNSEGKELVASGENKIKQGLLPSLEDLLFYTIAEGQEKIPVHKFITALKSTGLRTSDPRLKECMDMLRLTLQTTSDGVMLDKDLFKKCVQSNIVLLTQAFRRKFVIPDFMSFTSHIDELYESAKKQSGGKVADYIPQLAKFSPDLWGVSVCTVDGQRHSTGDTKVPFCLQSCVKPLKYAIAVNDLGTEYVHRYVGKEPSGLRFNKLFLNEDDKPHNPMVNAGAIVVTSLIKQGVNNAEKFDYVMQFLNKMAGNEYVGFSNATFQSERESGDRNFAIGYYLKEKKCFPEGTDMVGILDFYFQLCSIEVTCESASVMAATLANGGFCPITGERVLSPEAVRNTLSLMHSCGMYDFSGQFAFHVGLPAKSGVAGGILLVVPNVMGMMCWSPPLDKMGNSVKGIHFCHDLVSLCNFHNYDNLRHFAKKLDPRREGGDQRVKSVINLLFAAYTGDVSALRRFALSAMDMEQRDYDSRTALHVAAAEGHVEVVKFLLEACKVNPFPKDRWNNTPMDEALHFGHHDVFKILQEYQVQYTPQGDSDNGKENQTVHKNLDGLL
Outline: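 Enzyme dispensed in phosphate buffer (45 mM, pH 8.2, 0.02% Tween-20), compounds pinned in, then 1 mM L-glutamine solution and the glutamate oxidase–HRP–Amplex Red mix added; fluorescence read immediately and again after 30 min at room temperature.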

[6] = qHTS of Trypanosoma Brucei Inhibitors: LOPAC Validation (AID 624147)
Outline: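 Readout: single end-point luminescence (Kinase-Glo Plus, 10 min). Reaction conditions were TbPYK/substrate plus 130 uM ADP, 45 min at RT, pH 7.2 TEA buffer. No-enzyme wells served as controls, and data were normalized before concentration-response fitting.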

[7] = biological target: Glucagon-like peptide 1 receptor (Homo sapiens) (UniProt P43220); assay: qHTS of GLP-1 Receptor Agonists: LOPAC Validation (AID 624148);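 note: luminescence from a luciferase reporter switched on by cAMP; higher luminescence signal means agonism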
Sequence of Glucagon-like peptide 1 receptor (Homo sapiens) (P43220 whole entry, looked up): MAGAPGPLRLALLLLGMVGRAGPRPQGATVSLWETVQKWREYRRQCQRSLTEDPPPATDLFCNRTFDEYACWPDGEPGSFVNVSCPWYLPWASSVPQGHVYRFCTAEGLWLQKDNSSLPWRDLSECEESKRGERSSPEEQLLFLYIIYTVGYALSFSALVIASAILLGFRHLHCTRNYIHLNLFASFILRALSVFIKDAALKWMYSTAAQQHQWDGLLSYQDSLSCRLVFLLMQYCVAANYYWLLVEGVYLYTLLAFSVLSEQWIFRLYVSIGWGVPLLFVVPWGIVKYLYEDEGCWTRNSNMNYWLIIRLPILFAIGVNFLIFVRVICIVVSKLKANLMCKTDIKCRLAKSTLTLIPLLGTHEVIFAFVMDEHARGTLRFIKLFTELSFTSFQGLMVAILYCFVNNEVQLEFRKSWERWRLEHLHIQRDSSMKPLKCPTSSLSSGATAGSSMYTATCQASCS
Outline: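 Agonism scored as increased luciferase luminescence driven by cAMP in HEK293 clones carrying GLP-1R. Cells settled 12 hours, received compound for 4-6 hr at 37 deg C, 5% CO2, and were read after 12 min detection reagent at RT.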

[8] = qHTS of Nrf2 Activators: LOPAC Validation (AID 624149)
Outline: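 AREc32 cells carrying an ARE-driven firefly luciferase were grown overnight in OPTI-MEM with 5% FBS, then exposed to compounds for 24 hr at 37 deg C. Luciferase signal was read after 30 min with Steady-Glo at RT.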

[9] = HTS Assay for Allosteric Antagonists of the Human D2 Dopamine Receptor: Hit Validation in HTRF (AID 624455);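 note: stable D1 dopamine receptor cell line scored for blocking the D1 response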
Outline: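 Hits were examined in an HTRF assay using cells stably expressing the D1 dopamine receptor, scoring inhibition of the D1-mediated response. The preceding primary screen tracked calcium flux after an EC80 dopamine addition in force-coupled, inducible Hek293 Trex D2 cells.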

[10] = biological target: Luciferin 4-monooxygenase (Photinus pyralis) (UniProt P08659); assay: Biochemical firefly luciferase enzyme assay for NPC (AID 624030);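 note: purified P. pyralis luciferase at 10 nM with luciferin and ATP substrate; series mostly up to about 59 µM; nearly all actives have a fitted effect of over 70% in size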
Sequence of Luciferin 4-monooxygenase (Photinus pyralis) (P08659 whole entry, looked up): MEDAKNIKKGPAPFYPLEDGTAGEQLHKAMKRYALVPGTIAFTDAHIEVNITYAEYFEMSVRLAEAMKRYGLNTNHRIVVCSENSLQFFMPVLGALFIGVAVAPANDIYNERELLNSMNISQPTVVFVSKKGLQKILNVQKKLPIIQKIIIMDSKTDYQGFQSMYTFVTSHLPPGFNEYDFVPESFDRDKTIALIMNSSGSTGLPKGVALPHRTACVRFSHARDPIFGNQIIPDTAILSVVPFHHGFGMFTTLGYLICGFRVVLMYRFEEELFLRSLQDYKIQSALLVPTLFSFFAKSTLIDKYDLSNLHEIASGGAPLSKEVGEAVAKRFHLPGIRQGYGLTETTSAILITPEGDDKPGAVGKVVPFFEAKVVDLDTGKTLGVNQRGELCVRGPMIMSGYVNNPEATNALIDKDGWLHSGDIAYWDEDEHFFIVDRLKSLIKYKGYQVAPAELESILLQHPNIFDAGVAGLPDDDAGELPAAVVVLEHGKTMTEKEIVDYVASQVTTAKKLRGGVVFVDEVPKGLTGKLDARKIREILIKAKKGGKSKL
Outline: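 Direct inhibition of firefly luciferase enzyme (10 nM final, 50 mM Tris Acetate) assessed by luminescence within 5 minutes. Percent activity scaled between DMSO and PTC124 positive control, with concentration-effect curves classified by fit quality and response.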

Measured: Potency

Cc1ccc(C(=O)c2ccc(CC(=O)O)n2C)cc1
inactive: [1] | [2] | [3]

CN1CCN(c2cc3c(nn2)Oc2ccccc2N3C)CC1
inactive: [1] | [2]

CN(C)c1ccc(C(=C2C=CC(=[N+](C)C)C=C2)c2ccccc2)cc1
inactive: [3]
active: [1] 7.08 µM | [4] 3.98 µM

Brc1c(Br)c(Br)c2n[nH]nc2c1Br
inactive: [1] | [5] | [6] | [7] | [8] | [9]

CCOc1ccc2nc(S(N)(=O)=O)sc2c1
inactive: [1] | [2] | [3]

CC(=O)[C@]1(O)Cc2c(O)c3c(c(O)c2[C@@H](O[C@H]2C[C@H](N)[C@H](O)[C@H](C)O2)C1)C(=O)c1c(O)cccc1C3=O
active: [4] 0.398 µM
inactive: [1] | [2]

O=C(Nc1ccc(C(=O)O)c(O)c1)c1ccccc1
inactive: [1] | [2] | [3] | [4]

OC[C@H]1O[C@@H](n2cnc3c(NC4CCCCC4)ncnc32)[C@H](O)[C@@H]1O
inactive: [1] | [5] | [6] | [7] | [8] | [9]

O=C(O)CCCC[C@@H]1CCSS1
inactive: [1] | [5] | [6] | [7] | [8] | [9]

C=CCN1C(=O)C(CC(C)C)NC1=S (stereo unspecified)
inactive: [1] | [10] | [2] | [3] | [4]

O=C(O)/C=C/C(O)c1ccc(Cl)cc1 (stereo unspecified)
not listed: [8]
inactive: all other assays above

CC(C)Cc1ccc([C@H](C)C(=O)O)cc1
inactive: [1] | [10] | [5] | [6] | [7] | [9]
